The whole screen tested about 39,000 compounds, of which about 3,300 (8.5%) were called active. Shown is part of a subset that was picked to be rich in actives.

The values that follow come from the antibiotic and cytotoxicity screens of Wong et al. (2023).

The assay concerns HepG2. Kind of assay: cytotoxicity call (relative viability < 0.9). The following applies: 10 µM.
`C[C@H]1CN([C@@H](C)CO)C(=O)Cc2cc(NC(=O)Cc3cn(C)c4ccccc34)ccc2O[C@H]1CN(C)Cc1ccc(-c2ccccc2)cc1`: the cytotoxicity call was “inactive”.

Regarding `COc1cc(OC)cc(C(=O)Nc2nc(-c3ccc4c(c3)CCN4C(=O)CN3CCOCC3)cs2)c1`, the cytotoxicity call was “inactive”.

Take `C[C@@H]1CCCCO[C@@H](CN(C)S(=O)(=O)c2ccc(Cl)cc2)[C@H](C)CN([C@H](C)CO)C(=O)c2cc(NC(=O)CCC(F)(F)F)ccc2O1`: the cytotoxicity call is “active”.

As for `COc1cccc(NC(=O)N(C)C[C@@H]2Oc3ncc(C#Cc4ccncc4)cc3C(=O)N([C@H](C)CO)C[C@H]2C)c1`, the cytotoxicity call was “active”.

Turning to `Cn1cc(-c2[nH]c3cc(NC(=O)[C@H](N)C4CCCCC4)cc4c3c2C=NNC4=O)cn1`, the cytotoxicity call is “active”.

Turning to `CO[C@H](CN(C)C(=O)c1ccc2c(c1)OCO2)[C@H](C)CN([C@@H](C)CO)S(=O)(=O)c1ccc(C)cc1`, the cytotoxicity call was “inactive”.

Regarding `CCCN1C[C@H](C)[C@@H](OC)CN(C)C(=O)c2cc(NS(=O)(=O)c3cn(C)cn3)ccc2OC[C@H]1C`, the cytotoxicity call was “inactive”.

`COc1ccc(NC(=O)Nc2ccc3c(c2)C(=O)N([C@@H](C)CO)C[C@H](C)[C@H](CN(C)C(=O)Nc2ccc(C(F)(F)F)cc2)OCCCC[C@H](C)O3)cc1`: the cytotoxicity call was “inactive”.

For `O=c1[nH]c2cc(C(F)(F)F)c(N3CCOCC3)cc2n(CP(=O)(O)O)c1=O`, the cytotoxicity call is “inactive”.

As to `CC/N=C1\S[C@@H](CC(=O)NC)C(=O)N1CC`, the cytotoxicity call is “inactive”.

Turning to `COC[C@H](NC(=O)c1cnc(C)s1)C(=O)N[C@@H](COC)C(=O)N[C@@H](Cc1ccccc1)C(=O)[C@@]1(C)CO1`, the cytotoxicity call is “active”.

As for `C[C@@H]1CN([C@H](C)CO)C(=O)c2cc(NC(=O)CCCN(C)C)ccc2O[C@@H]1CN(C)Cc1ccccc1`, the cytotoxicity call is “inactive”.

As for `O=C1N[C@H](Cc2c[nH]c3ccccc23)COC(=O)[C@H](Cc2ccc(F)cc2)CC=CC[C@@H]1CC(=O)N(CCO)Cc1ccccc1`, the cytotoxicity call was “inactive”.

Regarding `COc1ccc(S(=O)(=O)N2C[C@@H](O)COC[C@H]3O[C@@H](CC(=O)N[C@@H]4CCN(Cc5ccccc5)C4)CC[C@@H]32)cc1`, the cytotoxicity call was “inactive”.

Take `COc1ccccc1CNC(=O)C[C@@H]1C[C@H]2c3cc(NC(=O)c4ccc5c(c4)OCO5)ccc3O[C@H]2[C@H](CO)O1`: the cytotoxicity call is “inactive”.

Turning to `CNCCCC1c2ccccc2C=Cc2ccccc21.Cl`, the cytotoxicity call is “active”.

On to `C[C@H](CO)N1C[C@H](C)[C@@H](CN(C)Cc2ccc(C(F)(F)F)cc2)OCCCC[C@H](C)Oc2ccc(NC(=O)Cc3ccccc3)cc2C1=O`, for which the cytotoxicity call is “active”.

As to `COc1ccc(S(=O)(=O)Nc2ccc3c(c2)C(=O)N([C@H](C)CO)C[C@@H](C)[C@H](CN(C)S(=O)(=O)c2ccc(Cl)cc2)OCCCC[C@H](C)O3)cc1`, the cytotoxicity call is “inactive”.

On to `C[C@@H]1COCCS(=O)(=O)N1C`, for which the cytotoxicity call was “inactive”.

Consider `C=CCN1C(=O)[C@@]2(O[C@@H](CCO)[C@H]([Si](C)(C)c3ccc(OC)cc3)[C@H]2C)c2cc(N3C(=O)c4cccc5cccc3c45)ccc21`, for which the cytotoxicity call is “active”.

With `O=C(Nc1ccc(C(F)(F)F)cc1)Nc1ccc2c(c1)[C@@H]1C[C@H](CC(=O)N3CCc4ccccc4C3)O[C@H](CO)[C@@H]1O2`, the cytotoxicity call was “inactive”.

Regarding `Cc1cc(C(=O)Nc2cccc3c2O[C@@H](CN(C)Cc2ccc(Oc4ccccc4)cc2)[C@@H](C)CN([C@@H](C)CO)C3=O)n(C)n1`, the cytotoxicity call is “inactive”.

With `Cc1noc(C)c1S(=O)(=O)Nc1ccc2c(c1)C(=O)N([C@H](C)CO)C[C@H](C)[C@@H](CN(C)CC1CCCCC1)OCCCC[C@H](C)O2`, the cytotoxicity call was “inactive”.

Take `COc1ccc(NC(=O)Nc2ccc3c(c2)CC(=O)N([C@@H](C)CO)C[C@@H](C)[C@@H](CN(C)Cc2ccc(Oc4ccccc4)cc2)O3)cc1`: the cytotoxicity call is “active”.

With `COc1ccccc1S(=O)(=O)N(C)C[C@H]1OCc2cnnn2CCCC(=O)N([C@@H](C)CO)C[C@@H]1C`, the cytotoxicity call was “inactive”.

On to `C[C@@H]1CCCCO[C@H](CN(C)C(=O)c2ccncc2)[C@H](C)CN([C@H](C)CO)C(=O)c2cc(NS(C)(=O)=O)ccc2O1`, for which the cytotoxicity call was “inactive”.

Turning to `C[C@@H]1CCCCO[C@H](CN(C)C(=O)Nc2ccccc2)[C@H](C)CN([C@H](C)CO)C(=O)c2cc(NC(=O)Nc3ccc(C(F)(F)F)cc3)ccc2O1`, the cytotoxicity call was “active”.

Take `COc1ccc(S(=O)(=O)N(C)C[C@H]2OCCCC[C@H](C)Oc3ccc(NC(=O)Nc4ccc(C(F)(F)F)cc4)cc3C(=O)N([C@@H](C)CO)C[C@H]2C)cc1`: the cytotoxicity call is “inactive”.

Take `NNC(=O)c1cccc(C(=O)NO)c1`: the cytotoxicity call is “inactive”.

As for `COc1ccc(COC[C@@]23Oc4ccccc4[C@@H](NC(=S)N2C)[C@@H]3CO[Si](C)(C)C(C)(C)C)cc1`, the cytotoxicity call is “active”.

For the compound `Cc1noc(C)c1S(=O)(=O)Nc1ccc2c(c1)C(=O)N([C@H](C)CO)C[C@H](C)[C@@H](CN(C)C(=O)Nc1cccc3ccccc13)OCCCC[C@@H](C)O2`, the cytotoxicity call is “inactive”.

For `COCC(=O)N1CC[C@@H](O)[C@@H]1Cc1cnn(C)c1`, the cytotoxicity call was “inactive”.

`COc1ccc([Si](C)(C)[C@H]2[C@H](CCn3cc(CCO)nn3)O[C@@]3(C(=O)N(C)c4ccccc43)[C@@H]2C)cc1`: the cytotoxicity call was “inactive”.

With `Cc1noc(C)c1NC(=O)N(C)C[C@@H]1OCCCC[C@@H](C)Oc2ccc(NC(=O)c3ccccc3)cc2C(=O)N([C@H](C)CO)C[C@H]1C`, the cytotoxicity call is “inactive”.

For the compound `COc1ccc([Si](C)(C)[C@@H]2[C@@H](CC(=O)N3Cc4ccccc4C[C@H]3CO)O[C@]3(C(=O)N(Cc4cccc(N5CCC5=O)c4)c4ccccc43)[C@H]2C)cc1`, the cytotoxicity call was “inactive”.

With `C[C@@H]1CN([C@@H](C)CO)S(=O)(=O)c2ccc(-c3ccncc3)cc2O[C@@H]1CN(C)S(=O)(=O)c1ccccc1F`, the cytotoxicity call was “inactive”.

Regarding `C[C@@H]1CN([C@@H](C)CO)C(=O)c2cc(NC(=O)Nc3ccc(F)cc3)ccc2O[C@@H](C)CCCCO[C@H]1CN(C)Cc1ccc(Cl)c(Cl)c1`, the cytotoxicity call was “inactive”.

For `C=CCC[C@H](Cc1ccc(F)cc1)C(=O)OC[C@@H](NC(=O)[C@@H](CC=C)CC(=O)N[C@H](CO)Cc1ccccc1)C(C)(C)C`, the cytotoxicity call was “inactive”.

For `COc1ccc(-c2cnc3c(c2)C(=O)N([C@@H](C)CO)C[C@@H](C)[C@H](CN(C)C(=O)C2CCOCC2)O3)cc1`, the cytotoxicity call was “inactive”.

On to `COc1ccc(NC(=O)Nc2ccc3c(c2)C(=O)N([C@@H](C)CO)C[C@@H](C)[C@H](CN(C)Cc2ccc4c(c2)OCO4)OCCCC[C@@H](C)O3)cc1`, for which the cytotoxicity call is “inactive”.

Consider `C[C@@H]1CCCCO[C@H](CN(C)C(=O)Nc2ccc(C(F)(F)F)cc2)[C@H](C)CN([C@H](C)CO)C(=O)c2cc(NS(=O)(=O)c3ccc(Cl)cc3)ccc2O1`, for which the cytotoxicity call was “active”.

Turning to `COc1ccc(S(=O)(=O)Nc2ccc3c(c2)C(=O)N([C@@H](C)CO)C[C@H](C)[C@H](CN(C)Cc2ccc(-c4ccccc4)cc2)O3)cc1`, the cytotoxicity call was “inactive”.
